Measured values as given in PubChem BioAssay AID1117359 (Southern Research Institute, 2015).
Among all 1,500 compounds or so, about 460 (31%) were called active.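 How the source made its calls: active means viability at or below 80% at any tested concentration, marking the compound as toxic; inactive means the rest.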 The list is a sample of the results. Measured potencies and affinities stand elsewhere.

test: THP-1 cell cytotoxicity, dose response, cytotoxicity control for Vif-APOBEC3G degradation inhibitor project, THP-1 cells (AID 1117359); settings: THP-1 viability, CellTiter-Glo luminescence, 72 h; series mostly up to 40 µM

| Compound | outcome |
| --- | --- |
| CCN(C(=O)CN1CCN(c2ccc(O)cc2)CC1)c1c(N)n(Cc2ccccc2)c(=O)[nH]c1=O | inactive |
| COC1=C(Br)C(=O)c2nc(C)ccc2C1=O | inactive |
| CCOc1cccc(=O)c2c(C)n(CC(=O)c3ccccc3)c(C)c12 | inactive |
| COc1ccc(CNS(=O)(=O)c2cc(Br)cc3c2N(C(C)=O)C(C)C3)cc1 (centres undefined) | inactive |
| Cc1[nH]n(-c2nc(-c3ccccc3F)cc(=O)[nH]2)c(=O)c1CCO | inactive |
| COc1cc2ccccc2cc1C(=O)N1CCN(c2ccccc2O)CC1 | inactive |
| O=[N+]([O-])c1ccc2c(c1)S(=O)c1ccccc1-2 (centres undefined) | inactive |
| C/C(=N\Nc1ccc([N+](=O)[O-])cc1[N+](=O)[O-])c1cc2c(ccc3ccccc32)oc1=O | inactive |
| CC1=Nc2cccc3cccc(c23)N1 | inactive |
| CCS(=O)(=O)N1CCN(C(=O)c2cccc3ccccc23)CC1 | inactive |
| O=c1c(O)cccc2cc(O)c(O)c(O)c12 | inactive |
| CC12CCC(C(=O)Nc3ccc(Br)cn3)(OC1=O)C2(C)C (centres undefined) | inactive |
| COc1ccc(S(=O)(=O)N2CCC(C(=O)NCc3cccnc3)CC2)cc1Cl | inactive |
| O=C(Nc1ccc(C(=O)N2CCOCC2)cc1)c1ccccc1[N+](=O)[O-] | inactive |
| O/C=c1\ccc2cccc3nc(C(F)(F)F)nc1c23 | inactive |
| Cc1ccc(C)c(NC(=S)NCc2ccccc2)c1 | inactive |
| Cc1ccc(C(=O)NNS(=O)(=O)c2ccccc2[N+](=O)[O-])cc1 | inactive |
| CN(C)c1ccc(N2C(=O)CSC2=S)cc1 | inactive |
| CC(C)C(C)NC(=O)COc1ccc(S(=O)(=O)N2CCOCC2)cc1Cl (centres undefined) | inactive |
| O=C1CC(Nc2ccc(N3CCOCC3)cc2)C(=O)N1CCc1ccccc1 (centres undefined) | inactive |
| O=C(CNC(=O)c1ccc(Cl)cc1Cl)OCc1nnc(-c2ccccc2Br)o1 | inactive |
| CCOC(=O)/C=C1\SC(C)C(=O)N1CC(=O)N(CCC#N)c1ccccc1 (centres undefined) | inactive |

| Compound | outcome |
| --- | --- |
| CC(C)CC(NC(=O)/C(=C/c1ccco1)NC(=O)c1ccc(Br)o1)C(=O)O (centres undefined) | inactive |
| CCC(C)(C)NC(=O)C(c1ccc(F)cc1)N(Cc1ccco1)C(=O)c1cnccn1 (centres undefined) | inactive |
| O=C(Cc1csc(N2CCOCC2)n1)N/N=C/c1ccc(O)c(O)c1O | inactive |
| O=C(CCN1CCN(c2ccccc2)CC1)N/N=C/c1ccc(O)c(O)c1O | inactive |
| CC1CCCN(CC(O)CN2CCN(CC(O)CN3CCCC(C)C3)C(C)C2)C1 (centres undefined) | inactive |
| COC(=O)c1ccccc1NC(=O)CCS(=O)(=O)c1ccc(Br)cc1 | inactive |
| COc1cccc(NC(=O)CN(C)C(=O)CCCc2nc3ccccc3s2)c1 | inactive |
| COC(=O)C1=C(O)/C(=C\c2ccc(CNC(=O)C(=O)Nc3ccc(C)c(C)c3)o2)N=C1C | inactive |
| Cc1cn(C2CCCCO2)c(=O)[nH]c1=O (centres undefined) | inactive |
| CC(=C\c1ccco1)/C=C1/SC(=S)N(CC(=O)O)C1=O | inactive |
| O=C(CCCN1C(=O)/C(=C\c2ccco2)SC1=S)Nc1ccc2ccccc2c1 | inactive |
| COC(=O)c1ccccc1NC(=O)CNC(=O)c1ccc(OC)cc1 | inactive |
| COc1ccc(NC(=O)c2cccnc2C(=O)O)c(OC)c1 | inactive |
| O=C(O)c1c2c(nc3ccc(Cl)cc13)CCC2 | inactive |
| COc1ccc(CNC(=O)c2sc3nc4c(c(C(F)(F)F)c3c2N)CCC4)cc1OC | inactive |
| Cc1ccc(C(c2nnnn2CC2CCCO2)N2CCN(C)CC2)cc1 (centres undefined) | inactive |
| O=[N+]([O-])c1cc2oc3c(c2c(C=NCc2ccncc2)c1O)CCCC3 | inactive |
| COc1cc2c3c(c1OC)C1(C=CC(=O)C=C1)CC3N(C(=O)CCC(=O)O)CC2 (centres undefined) | inactive |
| Oc1ccc(-c2cn3c(n2)SCC3)cc1O | inactive |
| COc1ccc(O)c(N)c1 | inactive |
| O=C(CCCCl)Nc1nc(-c2ccc3c(c2)OCCO3)cs1 | inactive |
| COc1ccc(OC)c(N/C(C)=C/C(=O)c2ccc(C)o2)c1 | inactive |

| Compound | outcome |
| --- | --- |
| CCCCCC#CCC#CCC#CCC#CCCCC(=O)O | inactive |
| CC(=O)Nc1cccc(-c2cc(-c3c(Cl)cccc3Cl)no2)c1 | inactive |
| COc1ccc(NC(=O)/C=C/c2ccc(S(=O)(=O)N3CCOCC3)cc2)cc1 | inactive |
| Cc1cc(-c2n[nH]c(=S)n2/N=C/C=C/c2ccco2)n[nH]1 | inactive |
| COc1ccc(C)cc1NC(=O)COC(=O)CCC(=O)c1cccs1 | inactive |
| N#Cc1ccccc1CN1C(=O)S/C(=C/c2cccn2-c2ccc(C(=O)O)cc2)C1=O | inactive |
| O=C(NCC(c1ccco1)N1CCCC1)c1cccc(S(=O)(=O)N2CCCCC2)c1 (centres undefined) | inactive |
| COc1cc(C(C2C(=O)CC(C)(C)CC2=O)C2C(=O)CC(C)(C)CC2=O)cc(OC)c1OC | inactive |
| O=C(NC1CC1)c1cc(-c2ccco2)nc2ccccc12 | inactive |
| COCCNC(=O)Nc1ccc2nc(-c3ccco3)c(-c3ccco3)nc2c1 | inactive |
| CC(C)CN(C(=O)CN1CCN(S(=O)(=O)c2ccccc2)CC1)c1c(N)n(CC(C)C)c(=O)[nH]c1=O | inactive |
| COC(=O)[C@@]1(Cc2ccc(OC)cc2)[C@H]2c3cc(C(=O)N(C)C)n(C[C@H](O)CO)c3C[C@H]2CN1C(=O)c1ccccc1 | inactive |
| O=C(Nc1nnc(C2CC2)s1)c1ccc(S(=O)(=O)c2ccccc2)cc1 | inactive |
| Cc1nc(C)c(C(=O)Nc2nc3c(C)cccc3s2)o1 | inactive |
| S=c1[nH]nc(COc2ccc(Cl)cc2)o1 | inactive |
| CCCCCCNS(=O)(=O)c1ccccc1Br | inactive |
| Clc1ncnc2scc(-c3ccccc3)c12 | inactive |
| Nc1ccc(S(=O)(=O)c2cc(O)c3ccccc3c2O)cc1 | inactive |
| CCOC(=O)/C(C#N)=C/c1c(OCC)n(CC)c2ccccc12 | inactive |
| COc1ccc(CCN2C(=O)CC(Nc3ccc(N4CCOCC4)cc3)C2=O)cc1OC (centres undefined) | inactive |
| O=C1CCC(CCC(=O)N2CCCC(C(=O)c3ccc4c5c(cccc35)CC4)C2)=NN1 (centres undefined) | inactive |
| Nc1cc(N)c(OCC(F)(F)F)cc1OCC(F)(F)F | inactive |

| Compound | outcome |
| --- | --- |
| CC(=O)c1ccc2c(c1)C1C=CCC1C(c1ccncc1)N2 (centres undefined) | inactive |
| Cc1cccc(Cc2nnc(CCC(=O)N(C)C3CCOC3)o2)c1 (centres undefined) | inactive |
| CCCCn1c(N)c(N(CCC(C)C)C(=O)C2=NN(c3cc(C)ccc3C)C(=O)CC2)c(=O)[nH]c1=O | inactive |
| COc1ccccc1NS(=O)(=O)c1cccs1 | inactive |
| CNc1ccc(Br)cc(C(=O)/C=C/c2cc(OC)ccc2OC)c1=O | inactive |
| CN(C)S(=O)(=O)c1cccc(NC(=S)N/N=C/c2ccc(O)c(O)c2O)c1 | inactive |
| Cc1ccc(C=C2C(Cl)=C(Cl)C(Cl)=C2Cl)cc1 | inactive |
| COC(=O)COc1ccc(S(=O)(=O)Nc2ccc(C(N)=O)cc2)cc1C | inactive |
| O=C1CSC(c2cccnc2)N1Cc1cccnc1 (centres undefined) | inactive |
| Cc1cc(C)c(C(=O)/C=C/c2ccco2)c(=O)[nH]1 | inactive |
| N#CC(C#N)=Cc1cccn1-c1ccc(C(=O)O)cc1 | inactive |
| CCOC(=O)CN(C(=O)CSc1nnc(COc2ccc(OC)cc2)n1CC)c1ccccc1 | inactive |
| O=C(O)CCCNc1cc(N2CCC3(CC2)OCCO3)c2noc3c2c1C(=O)c1ccccc1-3 | inactive |
| Cc1ccc(NC(=O)CSc2nc(CSc3ccc(C)cc3)cc(=O)[nH]2)cc1 | inactive |
| COc1ccc(N(CC(=O)NCCC2=CCCCC2)S(=O)(=O)c2ccccc2)cc1 | inactive |
| COc1cc([N+](=O)[O-])c(N2CCOCC2)c([N+](=O)[O-])c1OC | inactive |
| CC(C)C1Nc2ccc(C(=O)O)cc2C2C=CCC21 (centres undefined) | inactive |
| O=C1NN(c2ccc(Cl)cc2)C(=O)/C1=C\c1ccc(-c2cccc(C(=O)O)c2)o1 | inactive |
| Fc1cc(F)cc(NC(=S)NCCCN2CCOCC2)c1 | inactive |
| CC(C)OP(=O)(OC(C)C)C(O)c1ccc(N(C)C)cc1 (centres undefined) | inactive |
| Cc1ccc(Oc2ccc(/C=N/O)cn2)cc1 | inactive |
| CCOC(=O)C(C#N)(Cc1ccc2ccccc2n1)Cc1ccc2ccccc2n1 | inactive |

| Compound | outcome |
| --- | --- |
| O=C(CCl)N1N=C(c2ccco2)CC1c1ccco1 (centres undefined) | inactive |
| Cc1cccc(NC(=O)CNC(=O)c2cccc(-n3cccc3)c2)c1C | inactive |
| C/C(N)=C(/C#N)C(=O)CSc1nnc(Nc2c(C)cccc2C)s1 | inactive |
| O=C(O)CCCCC1SCC2NC(=O)NC21 (centres undefined) | inactive |
| CN(C(=O)CSc1ncnc2sccc12)C1CCCCC1 | inactive |
| O=C(O)CC(C(=O)O)N1C(=O)/C(=C/C=C/c2ccco2)SC1=S (centres undefined) | inactive |
| O=C1/C(=C/C=C/c2ccco2)SC(=S)N1c1ccc(O)cc1 | inactive |
| CC(C)(C)C1CCC(OC(=O)C[N+]2(C)CCCCC2)CC1 (centres undefined) | inactive |
| CCOc1ccccc1C(=S)NC1CCCCC1 | inactive |
| Cc1nn(CC(=O)NC2CC2)c(C)c1S(=O)(=O)N(C)C | inactive |
| CC(C)(C)c1cc(N/C=C\c2nnnn2-c2ccc(Br)cc2)no1 | inactive |
| CC1CCN(Cc2c(O)ccc3c2O/C(=C\c2ccco2)C3=O)CC1 | inactive |
| CCCSC1=N/C(=C\c2ccc([N+](=O)[O-])o2)C(=O)S1 | inactive |
| O=C1OC(c2ccc(F)cc2)=C/C1=C\c1ccc([N+](=O)[O-])o1 | inactive |
| CCOc1ccc(NC(=O)C2CCCN(S(=O)(=O)c3c(C)n[nH]c3C)C2)cc1 (centres undefined) | inactive |
| Cc1ccc(C)c(/C(O)=C2/C(=O)C(=O)N(CCN3CCOCC3)C2c2ccco2)c1 (centres undefined) | inactive |
| CNc1ccc(Br)cc(C(=O)/C=C/c2ccc(OC)cc2OC)c1=O | inactive |
| CC(=O)c1c(C)[nH]c(C(=O)OCC(=O)C(C)(C)C)c1C | inactive |
| COC(=O)c1sccc1NC(=O)CC1C(=O)NCCN1C(=O)Nc1ccccc1 (centres undefined) | inactive |
| COc1ccc(NC(=O)O/N=C/c2ccccc2Cl)cc1 | inactive |
| N#C/C(=C/c1ccc(Br)o1)C(N)=S | inactive |
